High-throughput results (PubChem BioAssay)
CYP2C19 inh – blocks human cytochrome P450 2C19 | inhibition, % at 5 µM | AID 778 | actives 21% (n = 96,000) | CYP2C19 Supersomes, luciferin-H EGE luminescence, 30 min;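 active = CYP2C19 inhibition above a set limit at 5 µM in the primary screen, cut at about 50% in these data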
Target sequence (P33261 whole entry, looked up): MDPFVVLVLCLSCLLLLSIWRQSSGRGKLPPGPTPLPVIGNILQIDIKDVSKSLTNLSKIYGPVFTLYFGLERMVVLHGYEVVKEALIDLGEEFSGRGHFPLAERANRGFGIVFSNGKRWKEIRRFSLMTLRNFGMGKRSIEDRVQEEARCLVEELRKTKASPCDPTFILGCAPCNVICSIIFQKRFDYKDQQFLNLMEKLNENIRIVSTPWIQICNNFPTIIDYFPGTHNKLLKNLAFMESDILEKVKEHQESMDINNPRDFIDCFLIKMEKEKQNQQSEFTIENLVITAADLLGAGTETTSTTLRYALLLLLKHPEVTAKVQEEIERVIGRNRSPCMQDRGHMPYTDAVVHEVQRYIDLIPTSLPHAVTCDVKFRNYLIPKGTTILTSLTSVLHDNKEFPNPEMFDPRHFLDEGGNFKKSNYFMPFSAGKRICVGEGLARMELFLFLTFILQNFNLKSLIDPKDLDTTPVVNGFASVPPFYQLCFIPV
CYP2C9 act – activators of human CYP2C9; recombinant CYP2C9, luciferin-H conversion, luminescence; active compounds read high; factor 1 = untreated enzyme, 0 = blocked; activation factor at 5 µM; actives 1.4% (n = 96,000);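 active = activation factor of 2 or more for CYP2C9 at a 5 µM dose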
CYP2C9 inh – blocks human cytochrome P450 2C9. P11712. CYP2C9 Supersomes, luciferin-H conversion, luminescence. inhibition, % at 5 µM. actives 20% (n = 96,000);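 active = blocking of liver enzyme CYP2C9 beyond about 50% at 5 µM, limit read from the data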
Mac1 fbg inh – inhibitors of human CD11b/CD18 binding to fibrinogen; P05107+P11215; K562 CD11b/CD18 adhesion to fibrinogen, ATPlite luminescence; Mn2+ added to activate the integrin; inhibition, % at 10 µM; actives 0.54% (n = 93,000);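 active = primary inhibition of 50% or more at 10 µM, then 40% or more on retest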
CYP2C19 activ – activators of human cytochrome P450 2C19; P33261; recombinant CYP2C19, luciferin-H EGE luminescence; active compounds read high; 0 = fully inhibited enzyme, 1 = untreated enzyme; activation factor at 5 µM; 96,000 tested, under 10 active; AID 1025;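 active = activation factor of at least 2 at 5 µM in the primary screen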
Mac1 fbg enh – increases human CD11b/CD18 adhesion to fibrinogen; K562 CD11b/CD18 adhesion to fibrinogen, ATPlite luminescence; P05107+P11215; activation, % at 10 µM; AID 1499; actives 0.07% (n = 93,000);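 active = 10 µM primary screen giving 50% or more activity, confirmed by 40% or more on retest at that dose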
Numbers stand for hits; 0 = inactive; - = not tested or not shown. An excerpt weighted towards active compounds, which were near 28% of everything screened.

SMILES	CYP2C19 inh	CYP2C9 act	CYP2C9 inh	Mac1 fbg inh	CYP2C19 activ	Mac1 fbg enh
COc1ccc(CCNC(=O)c2cccnc2)cc1OC	0	0	0	0	0	0
C(=C\c1ccccc1)/C=N/Nc1nc(N2CCOCC2)nc(N2CCOCC2)n1	0	0	0	0	0	0
CCCNS(=O)(=O)c1ccc(OCC(=O)NCc2ccc3c(c2)OCO3)cc1	54	0	62	0	0	0
COC(=O)C1=C(C)NC(C)=C(C(=O)OC)C1/C=C/c1ccccc1	0	0	55	0	0	0
O=C(CC1C(=O)OCN1C(=O)OCc1ccccc1)OCC(=O)c1ccccc1 (centres undefined)	0	0	0	0	0	0
O=C(Nc1cccc(C(F)(F)F)c1)c1cc(-c2ccc(F)cc2)on1	0	3.5	0	0	0	0
O=C(Nc1sc2c(c1C(=O)O)CCC2)c1cccs1	85	0	70	0	0	0
Cc1cc(C)c2oc(-c3ccc(C)c(NC(=S)NC(=O)/C=C/c4ccco4)c3)nc2c1	97	0	0	0	0	0
CCCCCn1c(N2CCOCC2)nc2c1c(=O)n(CC(N)=O)c(=O)n2C	0	0	0	0	0	0
Cc1ccc(C(C)C)c(Oc2nnnn2-c2ccccc2)c1	91	0	76	0	0	0
S=c1[nH]ncn1/N=C/c1cccc(Oc2ccccc2)c1	61.2	0	0	0	0	0
COc1cccc(C(=O)CSc2nnnn2C2CCCCC2)c1	0	0	68.4	0	0	0
Nc1nc(N2CCOCC2)nc(N(c2ccccc2)c2ccccc2)n1	0	0	0	0	0	0
O=C(CN1CCCC1)Nc1ccccc1Cl	0	0	0	0	0	0
CCCc1cc(-c2n[nH]c(C)c2-c2ccc(C(=O)OCC)o2)c(O)cc1O	97	0	99	0	0	0
CCc1ccc(N(CC(=O)NC)S(C)(=O)=O)cc1	0	0	0	0	0	0
O=C(CN1C(=O)CCC1=O)Nc1nc(-c2ccc(Oc3ccccc3)cc2)cs1	-	-	-	0	-	0
O=C(C1Cc2ccccc2CN1S(=O)(=O)c1ccc(F)cc1)N1CCCCCC1 (centres undefined)	0	0	0	-	0	-
N#Cc1nc(COc2ccc(Cl)cc2)oc1N1CCN(Cc2ccccc2)CC1	0	0	53	0	0	0
O=C(NC(=O)c1cccc(Cl)c1)OC[C@@H]1CCCN2CCCCC12 (some centres undefined)	0	0	0	0	0	0
CC(=O)N1CCc2cc(Br)cc(S(=O)(=O)N3CCN(C(=O)c4ccco4)CC3)c21	0	0	59	0	0	0
O=S(=O)(c1cccc(Cl)c1)N1CCCC1	0	0	0	0	0	0
COc1cc2c(cc1NC(=O)CSc1nnc(Cc3cccs3)n1C)oc1ccccc12	0	0	56.6	0	0	0
CCSC1=C(C#N)C(c2cccc(O)c2)CC(=O)N1 (centres undefined)	0	0	0	0	0	0
CCOc1ccc(NC(=O)C2CC(=O)N(C(C)C)C2)cc1 (centres undefined)	0	0	0	0	0	0
SMILES	CYP2C19 inh	CYP2C9 act	CYP2C9 inh	Mac1 fbg inh	CYP2C19 activ	Mac1 fbg enh
Cc1ccc(S(=O)(=O)Nc2nc3ccc(S(C)(=O)=O)cc3s2)cc1	0	0	97.7	0	0	0
CSc1cccc(NC(=O)C2CCN(S(C)(=O)=O)CC2)c1	0	0	0	0	0	0
CN(CCOc1ccc(-c2ccn(S(=O)(=O)c3cccc4ccccc34)n2)cc1)c1ccccn1	50.0	0	0	0	0	0
Cc1cccc(NC(=S)Nc2ccc(N3CCOCC3)cc2)c1C	-	-	-	0	-	0
CCc1cc(C(=O)Cc2nc3ccccc3[nH]2)c(O)cc1O	87	0	54	0	0	0
Cc1nc(Cc2nnc(SCc3nc(N)nc(Nc4ccccc4C)n3)o2)cs1	0	0	51	0	0	0
CCOC(=O)c1cccc(NC(=O)CSc2nnnn2CC)c1	55.3	0	83.4	0	0	0
NC(=O)c1c(NC(=O)c2cccs2)sc2c1CCCCCC2	84	0	85	0	0	0
CCCC(C)C(=O)Nc1nc(C)c(-c2csc(Nc3ccc(Cl)cc3)n2)s1 (centres undefined)	0	0	55	-	0	-
COc1ccc(NC(=O)CCC(=O)OCc2ccc(C(=O)Oc3ccc(Cl)cc3)cc2)cc1	0	0	0	0	0	0
CCOC(=O)/C(=N\Nc1ccc(Cl)cc1)Sc1nnc(-c2ccc(OC)cc2)n1C	-	-	-	0	-	0
CC(=O)NC(CCS(C)(=O)=O)C(=O)Nc1ccc(C)c(F)c1 (centres undefined)	0	0	0	0	0	0
COc1cccc(N(C(=O)CNC(=O)c2ccco2)C(C(=O)NC2CCCCC2)c2ccncc2)c1 (centres undefined)	57	0	76	0	0	0
c1ccc(-c2ccnc3nc(N4CCN(c5ccccc5)CC4)nn23)cc1	0	0	0	-	0	-
Cc1noc(/C=C/c2ccco2)c1S(=O)(=O)N1CCC(C(=O)N(C)Cc2ccccc2)CC1	0	0	76	0	0	0
O=S(=O)(c1ccc(Cl)s1)N1CCC(Cc2ccccc2)CC1	0	0	67.8	0	0	0
Oc1ccccc1-c1nc(NCC2CCCO2)c2ccccc2n1 (centres undefined)	0	0	0	0	0	0
CCOc1cccc(C(=O)Nc2nnc(-c3ccco3)s2)c1	0	2.1	0	0	0	0
O=C(NCc1cccs1)C1CCN(S(=O)(=O)c2cccc3nsnc23)CC1	0	2.5	0	-	0	-
Cc1c(NS(=O)(=O)c2ccc3[nH]c(=O)[nH]c3c2)c(=O)n(-c2ccccc2)n1C	0	0	0	0	0	0
Cc1cc(C)c(Cc2c(C)nc3c(C(=O)NCc4ccco4)cnn3c2C)c(C)c1	0	0	78	0	0	0
CC(=O)C1=C(O)C(=O)N(Cc2ccccc2)C1c1ccco1 (centres undefined)	0	0	0	0	0	0
CCCCOc1ccc(CNn2c(C)nc3ccccc3c2=O)cc1	91	0	67	-	0	-
Cc1cc(C(=O)CSc2n[nH]c(N)n2)c(C)n1-c1cc(F)ccc1F	76	0	54	0	0	0
Cn1c(CNc2ccccc2)cc(=O)n(C)c1=O	0	0	0	0	0	0
O=S(=O)(Nc1nnc(-c2ccccc2)s1)c1ccc(Cl)cc1	82.7	0	98.7	86.1	0	0
CCSc1ccccc1C(=O)N1CCN(c2ccccc2F)CC1	54	0	58	0	0	0
CCOc1ccc(C(=O)NC(=S)Nc2ccc(NC(=O)c3ccco3)cc2)cc1[N+](=O)[O-]	-	-	-	0	-	0
